Potency data for 40 molecules are collected here from PubChem BioAssay (NCATS).

Each structure is given as a SMILES string. Several values for one entry are separate records, joined by “and”; a condition that tells them apart may be missing. Equal values may be shown once. Records with an inconclusive call do not appear. A call without a number means that no potency is given here. Activity calls are given as the source filed them. Calls come from the whole dose curve; as a rule, active = well fitted cell-killing curve with a large enough effect; inconclusive = small, poorly fitted or top-dose-only effect; inactive = flat fitted curve, though single readings scatter.
Potency is the fitted concentration of half-maximal effect.

This assay is described as follows: qHTS of pediatric cancer cell lines to identify multiple opportunities for drug repurposing: Primary screen for BT-12 cells (AID 1347101). Note: nearly all actives have a fitted effect of over 25% in size. To be noted: BT-12 viability, CellTiter-Glo luminescence, 48 h; series mostly up to 57.3 µM. The source says: Drug repurposing or repositioning has been offered as a strategy for drug development in oncology programs. This approach has special potential for childhood cancers and other rare or orphan diseases, where the expected return on new drug development has been a disincentive to pharmaceuticals.
In this project we exploit the poly-pharmacology of drugs to discover new indications via phenotypic screening of a panel of 19 well-characterized cell lines derived from solid tumors seen in children and adolescents. The goal is to identify approved drugs with previously unrecognized anticancer properties that has the potential to reveal new mechanisms and biological processes involved in carcinogenesis or drug resistance. We employed a titration-based paradigm (quantitative high-throughput screening or qHTS), where all compounds were tested at multiple concentrations for their effect on cell viability. Concentration-response curves (CRCs) were derived directly from the primary screen, and both potency and efficacy values were used to identify compounds with robust bioactivity profiles. We screened the NIH Chemical Genomics Center (NCGC) Pharmaceutical Collection (NPC) and Mechanism Interrogation Plate (MIPE) small molecule collections of approved and investigational compounds against these cell lines; and measured metabolically active cells after 48 hours of compound treatment as a proxy for cell viability.
Assay Submitter: Nathalia J. Martinez, National Center for Advancing Translational Sciences, National Institutes of Health, Rockville, MD, USA; email: natalia.martinez@nih.gov
[1] Shen, M et al. Quantitative high-throughput phenotypic screening of pediatric cancer cell lines identifies multiple opportunities for drug repurposing. Oncotarget 2017 Dec 19;9(4):4758-4772. PMID 29435139.
The cells were obtained from University of North Carolina (UNC), Pediatric Preclinical Testing Program (PPT), and Coriell Institute (CI).
qHTS cell viability assay:
Cells were assayed in growth media at a density of 500-1,000 cells/well. Five microliters of cells were dispensed into 1,536-well, white, solid-bottom, TC-treated plates (Greiner Bio One) using a multidrop dispenser and incubated at 37 degrees C, 5% CO2, under a humidified atmosphere for 5 hours. Twenty-three nanoliters of compounds and controls (neutral control DMSO or positive control bortezomib at final concentration of 2.3 µM) were subsequently transferred by Kalypsys pintool. For primary screens, the MIPE collection was tested at 11-point dilutions (final concentrations range from 0.78 nM to 46 µM) and the NPC collection at 8-point dilutions (final concentrations range from 0.59 nM to 46 µM). Compounds tested in follow-up screens were assayed at 11-point dilutions. Cells were incubated for 48 hours, followed by addition of 3 µL of CellTiter-Glo (Promega). After a 15 min incubation at room temperature, samples were analyzed for luminescence intensity using a ViewLux High-throughput CCD imager equipped with clear filters.
For orientation: Quantitative high-throughput screening tests each substance at several concentrations.
With `CN(C)C(=O)c1ccc(S(=O)(=O)c2ccc(NC(=O)[C@@](C)(O)C(F)(F)F)c(Cl)c2)cc1`, the Potency is 13.7 µM (active).

Take `Nc1nc2c(ncn2COCCO)c(=O)[nH]1`: the Potency result was “inactive”.

As for `O=C(C=Cc1ccc(/C=C/C(=O)Nc2ccc(C3=NCCN3)cc2)cc1)Nc1ccc(C2=NCCN2)cc1`, the Potency result was “inactive”.

With `CC(=O)Oc1ccccc1C(=O)O`, the Potency result was “inactive”.

Take `c1ccc(-c2nn3c(c2-c2ccnc4cc(OCCN5CCOCC5)ccc24)CCC3)nc1`: the Potency result was “inactive”.

Turning to `C1COC(NC(C2CC2)C2CC2)=N1`, the Potency entry is “inactive”.

In the case of `CCCC(CCC)C(=O)O`, the Potency entry is “inactive”.

As to `NC(=O)c1ccc(-c2nc(-c3ccc4c(c3)OCCO4)c(-c3ccccn3)[nH]2)cc1`, the Potency result was “inactive”.

As to `N[C@@H]1CONC1=O`, the Potency entry was “inactive”.

Consider `C#Cc1cccc(Nc2ncnc3cc(OCCOC)c(OCCOC)cc23)c1`, for which the Potency was 24.3 µM (active).

For `CCc1cncnc1N1CCN(Cc2nc3ccc(C(F)(F)F)cc3[nH]2)CC1`, the Potency was 12.2 µM (active).

Turning to `OC(CCN1CCCCC1)(c1ccccc1)C1CC2C=CC1C2` (stereo not given), the Potency entry is “inactive”.

For the molecule `CCc1ccc(CCOc2ccc(CC3SC(=O)NC3=O)cc2)nc1` (stereo not given), the Potency entry was “inactive”.

As to `Cc1ccccc1C(OCCN(C)C)c1ccccc1` (stereo not given), the Potency result is “inactive”.

For the molecule `O=c1[nH]cnc2[nH]ncc12`, the Potency result was “inactive”.

For the molecule `COc1ccc([C@@H]2CC(=O)c3c(O)cc(O[C@@H]4O[C@H](CO[C@@H]5O[C@@H](C)[C@H](O)[C@@H](O)[C@@H]5O)[C@@H](O)[C@H](O)[C@@H]4O)cc3O2)cc1O`, the Potency entry was “inactive”.

Turning to `O=C1CCC(N2C(=O)c3ccccc3C2=O)C(=O)N1` (stereo not given), the Potency result was “inactive”.

As to `OC(CN1CCC(Cc2ccc(F)cc2)CC1)c1ccc(Cl)cc1` (stereo not given), the Potency entry is “inactive”.

Regarding `CCCCNc1cc(C(=O)O)cc(S(N)(=O)=O)c1Oc1ccccc1`, the Potency result is “inactive”.

In the case of `CNC(=O)c1ccccc1Sc1ccc2c(/C=C/c3ccccn3)n[nH]c2c1`, the Potency was 17.4 µM (active).

In the case of `CCOc1cc(N2CCC(O)CC2)ccc1Nc1ncc2c(n1)N(C)c1ccccc1C(=O)N2C`, the Potency was 0.0863 µM (active).

Turning to `CC(C=CC1=C(C)CCCC1(C)C)=CC=CC(C)=CC(=O)O`, the Potency result was “inactive”.

`CC(C)OC(=O)C1=CN(C(=O)c2ccc(F)c(F)c2)CC(C)(C)c2c1[nH]c1ccccc21`: the Potency result is “inactive”.

Take `Cc1cccc(-c2[nH]c(C(C)(C)C)nc2-c2ccc3nccnc3c2)n1`: the Potency was 24.3 µM (active).

Turning to `Cc1n[nH]c(C)c1Cc1sc2c(c1C(=O)N1C[C@H](O)CO1)c(=O)n(C)c(=O)n2CC(C)C`, the Potency entry was “inactive”.

For `CCC(C)(C)C(=O)O[C@H]1C[C@@H](C)C=C2C=C[C@H](C)[C@H](CC[C@@H]3C[C@@H](O)CC(=O)O3)[C@H]21`, the Potency was 1.38 µM (active) and 1.93 µM (active).

Turning to `C[C@H](NC(=O)Cc1cc(F)cc(F)c1)C(=O)N[C@@H]1C(=O)N(C)c2ccccc2-c2ccccc21`, the Potency result was “inactive”.

`O=C1CCc2cc(OCCCCc3nnnn3C3CCCCC3)ccc2N1`: the Potency result is “inactive”.

As to `C[C@]12CC[C@H](O)CC1=CC[C@@H]1[C@H]2CC[C@]2(C)C(c3cccnc3)=CC[C@H]12`, the Potency entry was “inactive”.

As to `COc1ccc(C2=N[C@H](c3ccc(Cl)cc3)[C@H](c3ccc(Cl)cc3)N2C(=O)N2CCNC(=O)C2)c(OC(C)C)c1`, the Potency was 24.3 µM (active).

Take `COc1cc2c(cc1OC)CN(CCc1ccc(NC(=O)c3cccc4c(=O)c5cccc(OC)c5[nH]c34)cc1)CC2`: the Potency result is “inactive”.

On to `Cc1[nH]c(=O)c(C#N)cc1-c1ccc2nccn2c1`, for which the Potency entry is “inactive”.

For the molecule `CCN(CC)CCCC(C)Nc1ccnc2cc(Cl)ccc12` (stereo not given), the Potency was 3.43 µM (active).

Turning to `Cc1cc2c(C(C)C)c(O)c(O)c(C=O)c2c(O)c1-c1c(C)cc2c(C(C)C)c(O)c(O)c(C=O)c2c1O`, the Potency was 13.8 µM (active) and 19.3 µM (active).

`NC[C@H](O)c1ccc(O)c(O)c1`: the Potency entry is “inactive”.

As for `CC(C)C[C@H](NC(=O)[C@@H](O)[C@H](N)Cc1ccccc1)C(=O)O`, the Potency is 30.6 µM (active).

With `Clc1cccc(Cl)c1NC1=NCCN1`, the Potency entry was “inactive”.

As for `O=C(O)CCc1ccc(NCc2cccc(Oc3ccccc3)c2)cc1`, the Potency entry is “inactive”.

`O=c1n(CCCN2CCN(c3cccc(Cl)c3)CC2)nc2ccccn12`: the Potency result is “inactive”.

`NC(=O)c1ccc(-c2nc(-c3ccc4c(c3)OCO4)c(-c3ccccn3)[nH]2)cc1`: the Potency result was “inactive”.
